In PubChem BioAssay (EPA / NIEHS):
Results filed as inconclusive are left out. Active and inactive are the calls of the source. The calls were made as follows, unless noted: active = hit-call score of the fitted dose curve at least 0.9, where 1 is the maximum; inactive = score below 0.9.

Tests used:
[1] = molecular target: Glucocorticoid receptor (Homo sapiens) (UniProt P04150); experiment: ATG_GR_TRANS: Attagene TRANS-FACTORIAL HepG2 Assay for human Glucocorticoid Receptor (GR) (AID 2282978; active = hit-call score of the fitted dose curve at least 0.9, where 1 is the maximum;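 also: activators score as hits since higher reporter transcript over DMSO is fitted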); conditions: HepG2 Attagene TRANS GR reporter, mRNA transcription
Glucocorticoid receptor (Homo sapiens), sequence (P04150 whole entry, looked up): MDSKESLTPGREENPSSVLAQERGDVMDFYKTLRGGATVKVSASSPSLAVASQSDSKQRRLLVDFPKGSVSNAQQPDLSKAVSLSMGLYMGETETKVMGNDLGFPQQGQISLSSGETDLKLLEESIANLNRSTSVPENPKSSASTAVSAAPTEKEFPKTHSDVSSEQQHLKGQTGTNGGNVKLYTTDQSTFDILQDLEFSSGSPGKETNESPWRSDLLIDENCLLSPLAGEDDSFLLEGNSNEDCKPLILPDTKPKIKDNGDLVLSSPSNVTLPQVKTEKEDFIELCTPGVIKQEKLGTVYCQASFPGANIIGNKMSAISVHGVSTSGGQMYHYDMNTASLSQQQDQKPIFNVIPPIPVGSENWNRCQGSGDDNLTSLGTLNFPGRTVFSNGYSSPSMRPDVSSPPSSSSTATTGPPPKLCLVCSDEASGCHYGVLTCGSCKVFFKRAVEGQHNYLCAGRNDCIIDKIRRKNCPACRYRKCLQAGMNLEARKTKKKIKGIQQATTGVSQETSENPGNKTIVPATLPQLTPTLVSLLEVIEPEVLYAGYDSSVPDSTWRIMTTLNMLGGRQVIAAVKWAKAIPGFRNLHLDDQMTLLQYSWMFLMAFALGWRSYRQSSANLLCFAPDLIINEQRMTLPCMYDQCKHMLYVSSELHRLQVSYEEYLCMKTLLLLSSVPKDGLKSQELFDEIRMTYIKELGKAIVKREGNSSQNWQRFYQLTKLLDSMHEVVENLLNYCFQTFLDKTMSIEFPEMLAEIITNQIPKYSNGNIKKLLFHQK
Summary of the method: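 After 24 h incubation with test chemical, transfected HepG2 cells were lysed for RNA; reporter cDNA was amplified, FAM-labelled, HpaI-digested and sized on a capillary analyser. Signal gain relative to DMSO was scored.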

[2] = molecular target: Hepatocyte nuclear factor 4-alpha (Homo sapiens) (UniProt P41235); experiment: ATG_HNF4a_TRANS: Attagene TRANS-FACTORIAL HepG2 Assay for human Hepatocyte Nuclear Factor 4 alpha (HNF4a) (AID 2282982; active = hit-call score of the fitted dose curve at least 0.9, where 1 is the maximum); conditions: HepG2 HNF4a transactivation reporter, mRNA readout
Hepatocyte nuclear factor 4-alpha (Homo sapiens), sequence (P41235 whole entry, looked up, the tested form may be a part): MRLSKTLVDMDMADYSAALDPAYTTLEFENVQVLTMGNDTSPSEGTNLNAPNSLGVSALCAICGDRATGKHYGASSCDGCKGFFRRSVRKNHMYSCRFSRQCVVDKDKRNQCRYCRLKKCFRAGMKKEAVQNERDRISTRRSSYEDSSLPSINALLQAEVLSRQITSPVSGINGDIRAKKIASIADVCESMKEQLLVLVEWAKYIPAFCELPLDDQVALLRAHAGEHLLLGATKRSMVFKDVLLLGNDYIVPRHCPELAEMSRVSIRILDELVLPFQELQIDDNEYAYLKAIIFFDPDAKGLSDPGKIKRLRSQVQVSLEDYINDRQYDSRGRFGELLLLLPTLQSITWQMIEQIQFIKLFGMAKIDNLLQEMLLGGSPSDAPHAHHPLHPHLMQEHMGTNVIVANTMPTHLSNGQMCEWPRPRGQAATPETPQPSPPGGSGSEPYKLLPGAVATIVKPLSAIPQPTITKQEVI
Summary of the method: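 Readout is fluorescent reporter-transcript fragments resolved by capillary electrophoresis after RT-PCR from HepG2 cells dosed for 24 h. Cells carried transfected GAL4-UAS reporter constructs measuring exogenous NR-GAL4 chimera activity; DMSO served as baseline.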

[3] = ATG_M_06_TRANS: Attagene TRANS-FACTORIAL HepG2 Assay for M06 Transcription Factor (Internal Marker) (AID 2282983; active = hit-call score of the fitted dose curve at least 0.9, where 1 is the maximum); conditions: HepG2 Attagene TRANS M06 internal marker reporter
Summary of the method: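 Transfect HepG2 with MRTUs → dose compounds 24 h → isolate RNA, oligo(dT) RT → PCR with reporter primers → 6-FAM primer extension → HpaI digest → CE fragment analysis. Positive direction vs DMSO.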

[4] = ATG_M_32_TRANS: Attagene TRANS-FACTORIAL HepG2 Assay for M32 Transcription Factor (Internal Marker) (AID 2282984; active = hit-call score of the fitted dose curve at least 0.9, where 1 is the maximum;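 also: transcript level of a background control reporter unit measured by RT-PCR and capillary electrophoresis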); conditions: HepG2 Attagene TRANS M32 internal marker reporter
Summary of the method: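 Measures reporter mRNA induction in human HepG2 liver cells after 24 h chemical treatment. Transcripts from transiently transfected GAL4-UAS reporter units are amplified, fluorescently labelled and sized by capillary electrophoresis; gain of signal relative to DMSO.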

[5] = molecular target: Transcriptional activator Myb (Homo sapiens) (UniProt P10242); experiment: ATG_Myb_CIS: Attagene CIS-FACTORIAL HepG2 Assay for human Myeloblastosis (Myb) Proto-Oncogene Transcription Factor (AID 2282986); conditions: HepG2 Attagene CIS-FACTORIAL Myb reporter transcription; actives raise or lower the signal
Transcriptional activator Myb (Homo sapiens), sequence (P10242 whole entry, looked up): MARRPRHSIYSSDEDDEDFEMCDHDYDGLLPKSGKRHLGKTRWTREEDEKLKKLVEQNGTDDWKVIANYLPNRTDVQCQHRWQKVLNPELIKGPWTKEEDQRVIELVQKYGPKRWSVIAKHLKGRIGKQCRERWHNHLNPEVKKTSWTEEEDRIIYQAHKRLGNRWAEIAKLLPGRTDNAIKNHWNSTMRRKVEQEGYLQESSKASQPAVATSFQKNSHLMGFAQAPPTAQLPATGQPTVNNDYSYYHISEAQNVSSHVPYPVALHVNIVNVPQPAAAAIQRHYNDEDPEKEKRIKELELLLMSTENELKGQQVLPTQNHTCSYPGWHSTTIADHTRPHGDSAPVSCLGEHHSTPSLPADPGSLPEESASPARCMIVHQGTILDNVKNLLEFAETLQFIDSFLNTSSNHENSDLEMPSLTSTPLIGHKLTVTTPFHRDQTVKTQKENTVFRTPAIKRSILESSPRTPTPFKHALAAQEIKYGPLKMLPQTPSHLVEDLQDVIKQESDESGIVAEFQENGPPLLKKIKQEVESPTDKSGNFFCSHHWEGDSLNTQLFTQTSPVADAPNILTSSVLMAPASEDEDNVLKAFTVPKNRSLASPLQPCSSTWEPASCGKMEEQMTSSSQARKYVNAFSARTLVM
Summary of the method: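 After 24 h of compound dosing, total RNA from transfected HepG2 cells is reverse-transcribed and the reporter sequences amplified, labeled and separated by capillary electrophoresis. Values come from bidirectional fitting against DMSO.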

[6] = molecular target: Nuclear respiratory factor 1 (Homo sapiens) (UniProt Q16656); experiment: ATG_NRF1_CIS: Attagene CIS-FACTORIAL HepG2 Assay for human Nuclear Respiratory Factor 1 (NRF1) Orphan Gene (AID 2282987); conditions: HepG2 NRF1 cis-element reporter, Attagene multiplex; actives raise or lower the signal
Nuclear respiratory factor 1 (Homo sapiens), sequence (Q16656 whole entry, looked up): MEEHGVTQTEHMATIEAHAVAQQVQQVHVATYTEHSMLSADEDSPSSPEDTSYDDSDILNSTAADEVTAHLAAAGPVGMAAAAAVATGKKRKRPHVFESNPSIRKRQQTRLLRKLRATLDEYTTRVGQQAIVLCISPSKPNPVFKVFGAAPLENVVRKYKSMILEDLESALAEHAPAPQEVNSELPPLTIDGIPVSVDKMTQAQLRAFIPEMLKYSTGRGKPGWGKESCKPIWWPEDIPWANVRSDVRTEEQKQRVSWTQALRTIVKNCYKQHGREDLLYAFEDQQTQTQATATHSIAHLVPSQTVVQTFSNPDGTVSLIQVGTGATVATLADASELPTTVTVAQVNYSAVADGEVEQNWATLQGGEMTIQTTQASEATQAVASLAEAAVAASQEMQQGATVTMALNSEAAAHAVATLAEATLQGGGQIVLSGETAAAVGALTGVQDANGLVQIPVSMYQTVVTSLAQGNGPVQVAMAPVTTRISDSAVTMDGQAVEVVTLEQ
Summary of the method: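 Measured: fluorescent reporter-specific RT-PCR products from transfected HepG2 cells, separated by capillary electrophoresis. Exposure lasted 24 h. Analysis used bidirectional curve fitting with DMSO as negative control.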

[7] = ATG_NFI_CIS: Attagene CIS-FACTORIAL HepG2 Assay for human Nuclear Factor I (NFI) (AID 2282989); conditions: HepG2 cis-regulatory reporter, NFI response element transcription; actives raise or lower the signal
Summary of the method: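 Transient MRTU transfection of HepG2 → 24 h chemical dosing → total RNA, oligo(dT) RT → PCR, 6-FAM primer extension, HpaI cut → capillary electrophoresis. Endpoint fitted bidirectionally relative to DMSO.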

[8] = ATG_Oct_MLP_CIS: Attagene CIS-FACTORIAL HepG2 Assay for human Octamer-Binding Transcription Factor (Oct) (AID 2282993); conditions: HepG2 Attagene cis-factorial Oct reporter, mRNA; actives raise or lower the signal
Summary of the method: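 Transient MRTU transfection of HepG2 → 24 h compound treatment → RNA isolation, reverse transcription, PCR → 6-FAM primer extension, HpaI digest → capillary electrophoresis. Activity fitted both directions against DMSO.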

[9] = BSK_3C_TissueFactor: BioMAP Diversity Plus: 3C Assay for Tissue Factor Biomarker Activity (AID 2282997); conditions: BioMAP 3C HUVEC, tissue factor biomarker readout; actives raise or lower the signal
Summary of the method: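 ELISA read-out of Tissue Factor levels on human umbilical vein endothelium collected 24 h after chemical dosing. Gain or loss of signal was fitted relative to DMSO.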

[10] = BSK_3C_uPAR: BioMAP Diversity Plus: 3C Assay for Urokinase-type plasminogen activator receptor (uPAR) Biomarker Activity (AID 2282998); conditions: BioMAP 3C HUVEC, uPAR biomarker ELISA; actives raise or lower the signal
Summary of the method: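 ELISA readout of uPAR on human vascular endothelium (umbilical vein primary cells), taken 24 h after chemical dosing. Increases and decreases are both fitted relative to DMSO vehicle.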

[11] = BSK_3C_VCAM1: BioMAP Diversity Plus: 3C Assay for Vascular cell adhesion molecule 1 (VCAM1) Biomarker Activity (AID 2282999); conditions: BioMAP 3C HUVEC, VCAM1 ELISA, cytokine-stimulated; actives raise or lower the signal
Summary of the method: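 Endothelial cells from human umbilical vein are treated with test chemical. At 24 h, VCAM-1 is measured by ELISA, and responses in either direction are fitted relative to DMSO.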

[12] = BSK_4H_Eotaxin3: BioMAP Diversity Plus: 4H Assay for Eotaxin 3 Biomarker Activity (AID 2283000); conditions: primary human endothelial cells (HUVEC); actives raise or lower the signal;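 also: CCL26 protein level quantified by ELISA in parallel with SRB cytotoxicity check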
Summary of the method: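 Chemicals were added to human umbilical vein endothelium cultures, and Eotaxin-3 was quantified by ELISA at 24 h. Values were derived by bidirectional fitting with DMSO serving as negative control and activity baseline.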

[13] = molecular target: Oxysterols receptor LXR-beta (Homo sapiens) (UniProt P55055); experiment: ATG_LXRb_TRANS: Attagene TRANS-FACTORIAL HepG2 Assay for human Liver X Receptor beta (LXRb) (AID 2282981; active = hit-call score of the fitted dose curve at least 0.9, where 1 is the maximum); conditions: HepG2 Attagene TRANS GAL4-LXRb reporter, mRNA
Oxysterols receptor LXR-beta (Homo sapiens), sequence (P55055 whole entry, looked up, the tested form may be a part): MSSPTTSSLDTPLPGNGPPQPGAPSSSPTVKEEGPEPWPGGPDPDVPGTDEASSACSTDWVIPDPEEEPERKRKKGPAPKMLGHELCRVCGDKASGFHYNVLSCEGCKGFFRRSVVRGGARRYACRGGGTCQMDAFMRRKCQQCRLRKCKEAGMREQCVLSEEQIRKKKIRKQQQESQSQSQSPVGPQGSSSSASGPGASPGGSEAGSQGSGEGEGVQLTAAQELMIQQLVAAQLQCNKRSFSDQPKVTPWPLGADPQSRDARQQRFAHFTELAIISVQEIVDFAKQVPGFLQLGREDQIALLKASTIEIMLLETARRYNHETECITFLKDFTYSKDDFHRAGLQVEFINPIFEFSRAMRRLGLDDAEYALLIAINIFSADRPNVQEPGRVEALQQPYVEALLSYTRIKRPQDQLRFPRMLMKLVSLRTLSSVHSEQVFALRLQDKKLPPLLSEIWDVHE
Summary of the method: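 Transient transfection HepG2 (multiplexed RTUs, GAL4-UAS); NR-Gal4 chimera; 24 h exposure; RNA → RT-PCR → 6-FAM primer extension → HpaI → CE; increase vs DMSO.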

[14] = molecular target: Myc proto-oncogene protein (Homo sapiens) (UniProt P01106); experiment: ATG_Myc_CIS: Attagene CIS-FACTORIAL HepG2 Assay for human Myelocytomatosis (Myc) Proto-Oncogene Transcription Factor (AID 2282990); conditions: HepG2, Attagene cis-reporter transcription factor activity; actives raise or lower the signal
Myc proto-oncogene protein (Homo sapiens), sequence (P01106 whole entry, looked up): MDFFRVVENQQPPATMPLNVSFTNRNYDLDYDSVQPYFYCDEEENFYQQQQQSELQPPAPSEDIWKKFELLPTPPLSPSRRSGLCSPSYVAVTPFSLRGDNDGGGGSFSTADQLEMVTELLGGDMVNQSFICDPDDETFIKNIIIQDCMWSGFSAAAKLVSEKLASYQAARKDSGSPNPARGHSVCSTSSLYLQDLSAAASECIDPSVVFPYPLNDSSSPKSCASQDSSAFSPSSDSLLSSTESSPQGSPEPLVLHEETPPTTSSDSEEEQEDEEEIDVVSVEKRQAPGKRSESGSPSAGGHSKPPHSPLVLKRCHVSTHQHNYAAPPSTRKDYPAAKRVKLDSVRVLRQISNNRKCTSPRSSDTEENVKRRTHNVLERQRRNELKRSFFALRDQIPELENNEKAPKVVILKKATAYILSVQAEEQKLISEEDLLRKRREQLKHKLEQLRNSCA
Summary of the method: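 HepG2, transient MRTU transfection (cis promoters, endogenous TFs); 24 h dosing; TriZol RNA → oligo(dT) RT → PCR → 6-FAM primer extension → HpaI cut → CE. Bidirectional fit vs DMSO.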

[15] = ATG_NF_kB_CIS: Attagene CIS-FACTORIAL HepG2 Assay for human Nuclear Factor Kappa B (NF-kB) (AID 2282991); conditions: HepG2 Attagene cis-factorial NF-kB reporter mRNA; actives raise or lower the signal
Summary of the method: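 Fluorescence of labelled RT-PCR products separated by capillary electrophoresis gives reporter mRNA levels from transfected HepG2 cells exposed 24 h; values are fitted in both directions relative to DMSO.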

[16] = molecular target: Cellular tumor antigen p53 (Homo sapiens) (UniProt P04637); experiment: ATG_p53_CIS: Attagene CIS-FACTORIAL HepG2 Assay for human p53 Transcription Factor (AID 2282994); conditions: HepG2 p53 cis-element reporter, Attagene mRNA; actives raise or lower the signal
Cellular tumor antigen p53 (Homo sapiens), sequence (P04637 whole entry, looked up): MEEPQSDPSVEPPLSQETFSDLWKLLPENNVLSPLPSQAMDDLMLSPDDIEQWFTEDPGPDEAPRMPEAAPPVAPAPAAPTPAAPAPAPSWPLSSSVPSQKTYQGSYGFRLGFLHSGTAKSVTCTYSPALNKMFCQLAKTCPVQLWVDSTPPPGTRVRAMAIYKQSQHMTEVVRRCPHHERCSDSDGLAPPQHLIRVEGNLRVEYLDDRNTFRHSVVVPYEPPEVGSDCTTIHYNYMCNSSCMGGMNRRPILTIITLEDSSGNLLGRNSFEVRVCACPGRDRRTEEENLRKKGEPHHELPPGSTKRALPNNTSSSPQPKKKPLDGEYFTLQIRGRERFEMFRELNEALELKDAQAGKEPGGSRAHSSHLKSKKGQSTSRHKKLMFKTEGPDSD
Summary of the method: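 Multiplexed reporter mRNA assay in human HepG2 liver cells; cis-regulated units report endogenous factor activity. Values come from bidirectional curve fitting against DMSO negative control after 24 h treatment.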

[17] = molecular target: Bile acid receptor (Homo sapiens) (UniProt Q96RI1); experiment: ATG_FXR_TRANS: Attagene TRANS-FACTORIAL HepG2 Assay for Farnesoid X Receptor (FXR) (AID 2282979; active = hit-call score of the fitted dose curve at least 0.9, where 1 is the maximum;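 also: hits raise reporter mRNA above DMSO so AC50 marks FXR activation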); conditions: HepG2 Attagene TRANS FXR-GAL4 reporter transcription
Bile acid receptor (Homo sapiens), sequence (Q96RI1 whole entry, looked up, the tested form may be a part): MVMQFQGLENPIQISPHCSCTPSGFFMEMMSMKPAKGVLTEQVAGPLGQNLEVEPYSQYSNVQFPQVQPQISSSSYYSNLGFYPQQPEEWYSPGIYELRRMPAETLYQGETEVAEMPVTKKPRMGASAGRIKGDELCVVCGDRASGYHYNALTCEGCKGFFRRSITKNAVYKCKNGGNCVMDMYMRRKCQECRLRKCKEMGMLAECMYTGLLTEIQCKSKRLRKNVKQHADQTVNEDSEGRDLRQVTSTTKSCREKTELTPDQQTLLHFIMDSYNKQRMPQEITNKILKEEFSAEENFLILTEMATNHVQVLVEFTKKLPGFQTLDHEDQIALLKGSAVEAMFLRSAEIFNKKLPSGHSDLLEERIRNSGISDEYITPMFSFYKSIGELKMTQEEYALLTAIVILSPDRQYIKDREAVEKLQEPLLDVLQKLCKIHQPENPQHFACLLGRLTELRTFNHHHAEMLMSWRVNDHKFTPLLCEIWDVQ
Summary of the method: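 Transient transfection of HepG2 with multiplexed GAL4-UAS reporter units; exogenous FXR-GAL4 chimera. Dose 24 h → TriZol RNA → oligo(dT) RT → PCR, 6-FAM primer extension, HpaI cut → CE. Gain vs DMSO.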

[18] = molecular target: Nuclear receptor subfamily 4 group A member 2 (Homo sapiens) (UniProt P43354); experiment: ATG_NURR1_TRANS: Attagene TRANS-FACTORIAL HepG2 Assay for human Nuclear Receptor Related Protein 1 (NURR1) (AID 2282985; active = hit-call score of the fitted dose curve at least 0.9, where 1 is the maximum); conditions: HepG2 Attagene TRANS reporter, mRNA readout
Nuclear receptor subfamily 4 group A member 2 (Homo sapiens), sequence (P43354 whole entry, looked up, the tested form may be a part): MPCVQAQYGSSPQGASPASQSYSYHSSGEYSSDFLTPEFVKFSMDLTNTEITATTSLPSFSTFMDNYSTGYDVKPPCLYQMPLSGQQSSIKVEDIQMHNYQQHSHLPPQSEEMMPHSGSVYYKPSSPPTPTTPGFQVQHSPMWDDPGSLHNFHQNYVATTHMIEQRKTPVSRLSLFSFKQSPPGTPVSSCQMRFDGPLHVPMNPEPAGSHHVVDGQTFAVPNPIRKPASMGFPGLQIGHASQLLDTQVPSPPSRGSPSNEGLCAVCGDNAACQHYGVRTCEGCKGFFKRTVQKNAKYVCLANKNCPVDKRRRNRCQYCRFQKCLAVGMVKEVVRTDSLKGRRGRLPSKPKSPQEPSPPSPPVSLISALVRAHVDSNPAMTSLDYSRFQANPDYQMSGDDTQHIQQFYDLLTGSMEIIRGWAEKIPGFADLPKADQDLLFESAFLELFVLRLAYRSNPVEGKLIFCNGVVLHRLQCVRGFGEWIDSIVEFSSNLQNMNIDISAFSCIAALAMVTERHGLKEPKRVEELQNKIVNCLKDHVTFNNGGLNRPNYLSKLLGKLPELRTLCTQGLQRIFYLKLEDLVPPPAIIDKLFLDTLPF
Summary of the method: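 Transient transfection of HepG2, human liver cells, with multiple GAL4-UAS reporter transcription units. Cells dosed 24 h, RNA isolated, reverse-transcribed, PCR-amplified, FAM-labelled, HpaI-digested, sized by capillary electrophoresis. DMSO served as negative control.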

[19] = ATG_NRF2_ARE_CIS: Attagene CIS-FACTORIAL HepG2 Assay for human Nuclear Factor Erythroid 2 Related Factor 2 (NFR2) response to Antioxidant Response Elements (ARE) (AID 2282992); conditions: HepG2 Attagene ARE/NRF2 reporter, transcription factor activity; actives raise or lower the signal
Summary of the method: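 Multiplexed reporter mRNA profiling in HepG2 after a 24 h chemical exposure. Curves fitted in both directions relative to DMSO negative control.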

[20] = molecular target: Oxysterols receptor LXR-alpha (Homo sapiens) (UniProt Q13133); experiment: ATG_LXRa_TRANS: Attagene TRANS-FACTORIAL HepG2 Assay for human Liver X Receptor alpha (LXRa) (AID 2282980; active = hit-call score of the fitted dose curve at least 0.9, where 1 is the maximum); conditions: HepG2 Attagene TRANS reporter, LXRa transactivation
Summary of the method: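 Transfect HepG2 with GAL4-UAS multiplex reporter constructs (TRANS format, chimeric receptor-GAL4); treat 24 h; extract RNA, reverse-transcribe, PCR-amplify, FAM-label, HpaI-digest; resolve fragments by capillary electrophoresis. Upward response vs DMSO.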

Measured: AC50

OCCNCCO
not listed: [13] | [14] | [15] | [16] | [17] | [18] | [19] | [20]
inactive: all other assays above

NNC(=O)c1ccncc1
not listed: [2] | [17] | [18] | [19] | [20]
inactive: all other assays above

CC(C)CCCCCCOC(=O)C1CCCCC1C(=O)OCCCCCCC(C)C (stereo not drawn)
not listed: [1] | [2] | [4] | [14] | [16] | [20]
inactive: all other assays above

CC(C)C(=O)Nc1ccc([N+](=O)[O-])c(C(F)(F)F)c1
active: [18] 43.5 µM | [8] 26.1 µM
not listed: [1] | [4] | [14] | [15] | [16] | [19]
inactive: all other assays above

Cc1ncc([C@@H](CCCCCCc2ccc3c(n2)NCCC3)CC(=O)O)cn1
not listed: [1] | [3] | [14] | [15] | [16]
inactive: all other assays above

OCCOCCOCCO
not listed: [2] | [13] | [17] | [20]
inactive: all other assays above

CCCCC(CC)C(=O)OCCOCCOCCOC(=O)C(CC)CCCC (stereo not drawn)
not listed: [2] | [4] | [13] | [17] | [19] | [20]
inactive: all other assays above

OC(Cn1cncn1)(Cn1cncn1)c1ccc(F)cc1F
not listed: [2] | [3] | [4] | [14] | [17] | [20]
inactive: all other assays above

NC(=O)NN=Cc1ccc([N+](=O)[O-])o1
not listed: [4] | [13] | [14] | [17] | [19] | [20]
inactive: all other assays above
